Results filed as inconclusive are left out. Values without a mark were called inactive. The source made the active and inactive calls. Calls come from the whole dose curve.
These compounds were tested against Muscarinic acetylcholine receptor M1 (Homo sapiens) (UniProt P11229) (assay: Cholinergic receptor muscarinic 1 (CHRM1) small molecule antagonists, cell-based qHTS assay (AID 1963588; note: nearly all actives have a fitted effect of over 40% in size)). Conditions: CHRM1-CHO antagonist mode, calcium flux fluorescence; series mostly up to 61.5 µM; activity, negative = inhibition: at the top concentration.
Muscarinic acetylcholine receptor M1 (Homo sapiens), sequence (P11229 whole entry, looked up): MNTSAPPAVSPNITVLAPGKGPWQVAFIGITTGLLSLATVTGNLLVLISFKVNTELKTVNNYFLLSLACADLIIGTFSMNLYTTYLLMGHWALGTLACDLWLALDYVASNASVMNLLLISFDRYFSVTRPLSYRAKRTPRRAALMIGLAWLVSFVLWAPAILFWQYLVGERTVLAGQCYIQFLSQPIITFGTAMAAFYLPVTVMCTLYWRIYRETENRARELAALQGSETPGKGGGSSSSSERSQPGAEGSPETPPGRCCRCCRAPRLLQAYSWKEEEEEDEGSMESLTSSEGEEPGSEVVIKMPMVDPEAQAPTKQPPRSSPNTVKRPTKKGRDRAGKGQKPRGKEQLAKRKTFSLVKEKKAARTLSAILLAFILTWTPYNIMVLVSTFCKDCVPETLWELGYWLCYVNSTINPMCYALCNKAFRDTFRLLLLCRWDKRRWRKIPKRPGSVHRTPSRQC
Description: National Center for Advancing Translational Sciences [NCATS]
Division of Preclinical Innovation [DPI]
U.S. Environmental Protection Agency [EPA]
National Institutes of Environmental Health Sciences [NIEHS]
National Toxicology Program [NTP]
U.S. Food and Drug Administration [FDA]
The CHRM1 is a muscarinic receptor. This receptor plays a crucial role in learning and memory processes and has long been identified as a promising therapeutic target for the improvement of cognitive decline in Alzheimer's disease (AD). The CHRM1-CHO cell line stably expressing human muscarinic acetylcholine receptor M1 (CHRM1) can be used for screening agonists and antagonists of interactions between CHRM1 and its ligands. The CHRM1-CHO Calcium Flux Assay is a homogeneous fluorescence-based assay for detecting the intracellular calcium level using FDSS kinetic plate reader system.
Tox21 Assay Protocol Summary:
CHRM1-CHO cells were dispensed at 1000 cells/3uL/well in 1536-well black-clear bottom plates using a Multidrop Dispenser. After the assay plates were incubated at a 37 C/5% CO2 incubator for 18 h, 3 uL of Dye Loading Buffer was transferred to the assay plate by a Flying Reagent Dispenser. The assay plates were incubated at 37 C for 1h. For antagonist mode, 23 nL of compounds dissolved in DMSO, positive controls or DMSO only was transferred to the assay plate by a pin tool. After 5 min incubation at room temperature, 1.5 uL of acetylcholine at 50nM was added to each well. The fluorescence intensity in the plates was measured using FDSS 7000EX kinetic plate reader for 3 min at 1 sec intervals. Each test compound was measured at 15 concentrations in three independent runs.
% is set by controls: 0 for no effect and ±100 for the full control effect; potency is the fitted concentration of half-maximal effect.

Compound	activity, negative = inhibition	Potency
C=CCCCCCCCCCCC	-16.9% [at 5.58 µM]	–
CCCCOC(=O)CCS	-10.6%	–
Cc1ccccc1C(=O)N1CC/C(=N\OS(=O)(=O)O)c2ccc(Cl)cc21	3.56% [at 28.3 µM]	–
Nc1ccc(O)cc1	–	inactive
CCOc1ncc(F)c(=O)[nH]1	-0.157% [at 28.3 µM]	–
O=C1C(O)=C(O)C(=O)C(O)=C1O	7.24% [at 28.3 µM]	–
C=CCCCCCCCCO	2.99%	–
Nc1cc(S(=O)(=O)O)cc2cc(S(=O)(=O)O)cc(O)c12	–	inactive
Oc1ccc(Cl)cc1Sc1cc(Cl)ccc1O	–	inactive
CC(=O)c1ccc2ccccc2c1	-4.66%	–
c1c[nH]cn1	–	inactive
CCC(CC)C(C)CCOC(C)=O (stereo not given)	35.2%	–
C=CC(=O)CC	-9.65%	–
CCCCCCCCCCCCCCC(=O)O	-1.62%	–
CCCCCCCCCCCCOCCO	–	inactive
FC(F)(F)c1ccccc1	35.6%	–
CCCO	17.8%	–
CC(=O)Oc1cccc(O)c1	-4.65% [at 28.3 µM]	–
CCC(C)S (stereo not given)	18.7% [at 2.17 µM]	–
c1ccc2c(c1)CCC2	16.9%	–

Compound	activity, negative = inhibition	Potency
CCCC(=O)C(C)=O	1.06%	–
CCOc1ccc(N)c([N+](=O)[O-])c1	4.49%	–
O=C(O)CCCCCCCCCCC(=O)O	–	inactive
Cc1c(I)c(=O)n(-c2ccccc2)n1C	5.15% [at 28.3 µM]	–
CC(O)C(CO)C(C)O (stereo not given)	13.3%	–
CCCCCCCCC1CCC(=O)O1 (stereo not given)	-23.6%	–
CN1CCc2cccc3c2[C@H]1Cc1ccc(O)c(O)c1-3	7.57% [at 28.3 µM]	–
COC(=O)c1ccccc1C(=O)c1ccc(OCCN2CCCCC2)cc1	–	0.0365 µM (active)
CO[Si](CCCNCCN)(OC)OC	14.4%	–
O=C(O)CCCCCC(=O)O	-0.214%	–
O=C(O)c1cc(C(=O)O)cc([N+](=O)[O-])c1	11.9%	–
CC(C)S	2%	–
O=C1c2cccc(O)c2C(=O)c2c(O)cccc21	–	inactive
N#CC1(O)CCCCC1	16.7%	–
COCCOCCOCCOCCO	-8.13%	–
CC(N)CN (stereo not given)	12.6%	–
C=CCOCC(CC)(CO)COCC=C	3.02%	–
CC(C)C(=O)c1ccccc1	36%	–
CCc1ccccc1O	–	inactive
CN1CCCC1=O	–	inactive
